Experimental data published in article PMC7862700, “An all-to-all approach to the identification of sequence-specific readers for epigenetic DNA modifications on cytosine”.

Tests used:
Test in all cases: DAPPL (digital affinity profiling via proximity ligation, sequencing); 10 mM Tris-HCl pH 7.5, 50 mM NaCl, 1 mM DTT, 4% glycerol, room temperature, 30 min; GST-TFs on glutathione beads, 16-mer random dsDNA library, 0.1% formaldehyde crosslink after washing; high values mean tight binding
[1] = target: T1, FLI1 (Homo sapiens, UniProt Q01543 1-452); details: protein: recombinant; tags: N-terminal GST; dsDNA, one strand shown
T1 sequence: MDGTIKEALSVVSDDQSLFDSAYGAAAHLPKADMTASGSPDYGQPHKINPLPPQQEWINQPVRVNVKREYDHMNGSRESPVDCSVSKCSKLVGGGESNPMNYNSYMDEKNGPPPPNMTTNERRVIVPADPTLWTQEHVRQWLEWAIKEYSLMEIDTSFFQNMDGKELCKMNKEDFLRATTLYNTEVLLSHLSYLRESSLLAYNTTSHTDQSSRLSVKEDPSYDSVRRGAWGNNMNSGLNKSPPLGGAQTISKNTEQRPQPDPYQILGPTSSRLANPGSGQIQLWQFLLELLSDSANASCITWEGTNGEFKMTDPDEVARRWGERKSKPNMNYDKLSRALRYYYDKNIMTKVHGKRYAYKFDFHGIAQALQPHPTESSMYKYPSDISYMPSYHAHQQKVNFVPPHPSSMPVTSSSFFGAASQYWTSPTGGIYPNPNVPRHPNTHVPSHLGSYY
In short: (§1)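 After expression in yeast as GST fusions, human transcription factors were bound to glutathione beads, DNA-barcoded and mixed with a tag-only sample. The pools were incubated with 200 nmole of a 16-mer random double-stranded DNA library in Tris/NaCl/DTT/glycerol buffer (30 min, room temperature), washed and crosslinked with 0.1% formaldehyde. Proximity ligation with BsaI/T4 ligase ran for 1 h at 37 °C, before PCR amplification and sequencing on an Illumina NextSeq500. Binding signal is a hexamer's read frequency for a factor divided by its frequency for the tag-only sample.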

[2] = target: T2, ELK1 (Homo sapiens, UniProt P19419 1-428); details: protein: recombinant; tags: N-terminal GST; dsDNA, one strand shown
T2 sequence: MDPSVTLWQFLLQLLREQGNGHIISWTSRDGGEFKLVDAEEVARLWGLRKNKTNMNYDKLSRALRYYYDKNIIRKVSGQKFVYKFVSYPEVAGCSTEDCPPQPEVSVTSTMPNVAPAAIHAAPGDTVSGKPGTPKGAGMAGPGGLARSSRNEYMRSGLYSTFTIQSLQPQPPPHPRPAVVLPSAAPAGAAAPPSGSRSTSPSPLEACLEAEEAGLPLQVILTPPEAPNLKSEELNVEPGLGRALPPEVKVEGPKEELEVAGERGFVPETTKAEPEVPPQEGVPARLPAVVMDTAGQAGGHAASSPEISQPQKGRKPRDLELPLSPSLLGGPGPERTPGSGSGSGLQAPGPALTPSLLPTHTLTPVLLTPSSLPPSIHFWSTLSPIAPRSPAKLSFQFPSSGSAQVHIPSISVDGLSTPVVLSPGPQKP
In short: as §1

[3] = target: T3, GABPA (Homo sapiens, UniProt Q06546 1-454); details: protein: recombinant; tags: N-terminal GST; dsDNA, one strand shown
T3 sequence: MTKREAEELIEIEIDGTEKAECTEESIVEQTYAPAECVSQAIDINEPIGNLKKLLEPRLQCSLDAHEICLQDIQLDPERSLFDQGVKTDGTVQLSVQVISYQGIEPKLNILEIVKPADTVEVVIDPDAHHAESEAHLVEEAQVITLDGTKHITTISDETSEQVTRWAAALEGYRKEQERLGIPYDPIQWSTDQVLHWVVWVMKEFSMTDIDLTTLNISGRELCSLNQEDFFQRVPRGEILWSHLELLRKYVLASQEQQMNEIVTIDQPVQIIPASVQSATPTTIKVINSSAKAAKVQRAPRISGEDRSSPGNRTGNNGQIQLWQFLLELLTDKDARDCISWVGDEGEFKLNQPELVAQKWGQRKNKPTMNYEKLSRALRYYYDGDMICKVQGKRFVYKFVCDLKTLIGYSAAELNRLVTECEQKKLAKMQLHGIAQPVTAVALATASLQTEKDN
In short: as §1

[4] = target: T4, ERG (Homo sapiens, UniProt P11308 1-479); details: protein: recombinant; tags: N-terminal GST; dsDNA, one strand shown
T4 sequence: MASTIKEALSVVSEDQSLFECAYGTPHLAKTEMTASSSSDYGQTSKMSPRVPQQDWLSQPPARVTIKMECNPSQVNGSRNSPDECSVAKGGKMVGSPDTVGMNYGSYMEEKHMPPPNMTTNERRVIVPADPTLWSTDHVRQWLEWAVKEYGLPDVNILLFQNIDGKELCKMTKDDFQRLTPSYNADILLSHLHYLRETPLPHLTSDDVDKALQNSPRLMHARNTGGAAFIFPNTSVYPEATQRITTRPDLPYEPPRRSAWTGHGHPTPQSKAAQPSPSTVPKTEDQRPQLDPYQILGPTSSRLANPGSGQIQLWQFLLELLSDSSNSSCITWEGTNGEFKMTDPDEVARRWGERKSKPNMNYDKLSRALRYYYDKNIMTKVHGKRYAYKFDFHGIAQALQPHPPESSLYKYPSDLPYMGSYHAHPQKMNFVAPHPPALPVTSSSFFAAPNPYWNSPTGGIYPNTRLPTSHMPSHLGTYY
In short: as §1

[5] = target: ELF1 (Homo sapiens, UniProt P32519 1-619); details: protein: recombinant; tags: N-terminal GST; dsDNA, one strand shown
In short: as §1

[6] = target: T5, EHF (Homo sapiens, UniProt Q9NZC4 1-300); details: protein: recombinant; tags: N-terminal GST; dsDNA, one strand shown
T5 sequence: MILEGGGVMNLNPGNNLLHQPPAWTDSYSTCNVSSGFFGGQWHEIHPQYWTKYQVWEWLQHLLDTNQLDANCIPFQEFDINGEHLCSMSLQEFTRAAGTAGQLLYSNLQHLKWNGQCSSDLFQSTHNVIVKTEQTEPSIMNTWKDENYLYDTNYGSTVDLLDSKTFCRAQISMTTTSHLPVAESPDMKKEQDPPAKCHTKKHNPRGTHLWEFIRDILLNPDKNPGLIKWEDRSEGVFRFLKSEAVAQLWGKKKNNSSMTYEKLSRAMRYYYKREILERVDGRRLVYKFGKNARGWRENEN
In short: as §1

[7] = target: SPI1 (Homo sapiens, UniProt P17947 1-270); details: protein: recombinant; tags: N-terminal GST; dsDNA, one strand shown
In short: as §1

[8] = target: SPIB (Homo sapiens, UniProt Q01892 1-262); details: protein: recombinant; tags: N-terminal GST; dsDNA, one strand shown
In short: as §1

[9] = target: T6, ELK3 (Homo sapiens, UniProt P41970 1-407); details: protein: recombinant; tags: N-terminal GST; dsDNA, one strand shown
T6 sequence: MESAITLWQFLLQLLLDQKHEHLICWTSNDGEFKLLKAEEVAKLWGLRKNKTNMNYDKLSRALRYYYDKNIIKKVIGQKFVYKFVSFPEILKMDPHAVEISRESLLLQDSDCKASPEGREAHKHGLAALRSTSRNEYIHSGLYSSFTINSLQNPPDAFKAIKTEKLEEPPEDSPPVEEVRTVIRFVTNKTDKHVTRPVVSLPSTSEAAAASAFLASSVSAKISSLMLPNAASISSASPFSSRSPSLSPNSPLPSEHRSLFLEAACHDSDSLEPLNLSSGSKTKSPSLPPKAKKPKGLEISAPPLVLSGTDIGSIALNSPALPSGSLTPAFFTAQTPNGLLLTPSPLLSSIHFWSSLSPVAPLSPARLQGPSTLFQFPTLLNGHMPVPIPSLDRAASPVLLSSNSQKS
In short: as §1

[10] = target: T7, FEV (Homo sapiens, UniProt Q99581 1-238); details: protein: recombinant; tags: N-terminal GST; dsDNA, one strand shown
T7 sequence: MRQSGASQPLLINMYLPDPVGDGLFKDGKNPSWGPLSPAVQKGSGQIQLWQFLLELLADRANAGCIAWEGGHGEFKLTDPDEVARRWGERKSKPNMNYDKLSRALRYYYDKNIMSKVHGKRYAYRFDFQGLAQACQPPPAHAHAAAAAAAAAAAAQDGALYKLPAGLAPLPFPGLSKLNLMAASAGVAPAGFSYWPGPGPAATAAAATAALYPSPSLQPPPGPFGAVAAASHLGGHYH
In short: as §1

[11] = target: ETV5 (Homo sapiens, UniProt P41161 1-510); details: protein: recombinant; tags: N-terminal GST; dsDNA, one strand shown
In short: as §1

[12] = target: HSF1 (Homo sapiens, UniProt Q00613 1-529); details: protein: recombinant; tags: N-terminal GST; chain copies: 3; dsDNA, one strand shown
In short: as §1

[13] = target: T8, SPIC (Homo sapiens, UniProt Q8N5J4 1-248); details: protein: recombinant; tags: N-terminal GST; dsDNA, one strand shown
T8 sequence: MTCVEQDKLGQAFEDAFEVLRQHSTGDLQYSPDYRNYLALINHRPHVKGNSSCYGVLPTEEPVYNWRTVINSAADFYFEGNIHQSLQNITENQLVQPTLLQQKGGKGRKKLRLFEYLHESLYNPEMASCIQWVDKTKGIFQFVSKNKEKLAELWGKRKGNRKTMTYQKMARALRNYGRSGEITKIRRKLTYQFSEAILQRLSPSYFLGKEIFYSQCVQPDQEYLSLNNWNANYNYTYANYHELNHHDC
In short: as §1

[14] = target: ELF4 (Homo sapiens, UniProt Q99607 1-663); details: protein: recombinant; tags: N-terminal GST; dsDNA, one strand shown
In short: as §1

[15] = target: T9, ELK4 (Homo sapiens, UniProt P28324-2 1-405); details: protein: recombinant; tags: N-terminal GST; dsDNA, one strand shown
T9 sequence: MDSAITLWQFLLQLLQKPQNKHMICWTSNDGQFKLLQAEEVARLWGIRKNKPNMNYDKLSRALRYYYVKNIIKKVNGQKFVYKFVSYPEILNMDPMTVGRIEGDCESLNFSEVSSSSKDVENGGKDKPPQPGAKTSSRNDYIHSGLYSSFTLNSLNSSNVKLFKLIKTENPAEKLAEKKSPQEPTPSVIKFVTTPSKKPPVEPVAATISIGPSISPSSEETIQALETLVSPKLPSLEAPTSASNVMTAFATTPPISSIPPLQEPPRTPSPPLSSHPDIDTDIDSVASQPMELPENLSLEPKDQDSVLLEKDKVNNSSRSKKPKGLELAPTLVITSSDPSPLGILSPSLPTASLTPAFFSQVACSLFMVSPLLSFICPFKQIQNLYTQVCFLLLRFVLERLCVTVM
In short: as §1

[16] = target: T10, ETV2 (Homo sapiens, UniProt O00321 1-342); details: protein: recombinant; tags: N-terminal GST; dsDNA, one strand shown
T10 sequence: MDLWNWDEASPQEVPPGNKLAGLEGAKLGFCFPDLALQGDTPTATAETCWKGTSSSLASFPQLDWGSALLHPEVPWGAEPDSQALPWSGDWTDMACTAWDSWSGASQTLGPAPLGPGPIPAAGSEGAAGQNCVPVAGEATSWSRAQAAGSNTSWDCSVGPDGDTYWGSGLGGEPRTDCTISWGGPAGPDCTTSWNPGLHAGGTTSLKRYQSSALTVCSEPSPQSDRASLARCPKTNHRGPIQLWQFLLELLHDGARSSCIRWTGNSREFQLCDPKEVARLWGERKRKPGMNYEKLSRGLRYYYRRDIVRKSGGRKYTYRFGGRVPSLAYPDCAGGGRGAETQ
In short: as §1

[17] = target: T11, ELF3 (Homo sapiens, UniProt P78545 1-371); details: protein: recombinant; tags: N-terminal GST; dsDNA, one strand shown
T11 sequence: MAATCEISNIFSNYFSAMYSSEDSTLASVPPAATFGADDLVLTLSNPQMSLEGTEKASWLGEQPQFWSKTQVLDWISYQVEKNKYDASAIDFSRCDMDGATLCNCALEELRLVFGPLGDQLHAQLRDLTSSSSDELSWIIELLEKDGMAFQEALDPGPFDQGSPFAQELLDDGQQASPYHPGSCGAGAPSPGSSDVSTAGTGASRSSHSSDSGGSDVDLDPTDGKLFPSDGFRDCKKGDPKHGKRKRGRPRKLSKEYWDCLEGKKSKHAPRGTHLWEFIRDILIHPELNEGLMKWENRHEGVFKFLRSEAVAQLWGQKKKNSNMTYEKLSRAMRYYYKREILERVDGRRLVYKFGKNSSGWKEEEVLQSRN
In short: as §1

[18] = target: CRX (Homo sapiens, UniProt O43186 1-299); details: protein: recombinant; tags: N-terminal GST; dsDNA, one strand shown
In short: as §1

[19] = target: ETV1 (Homo sapiens, UniProt P50549 1-477); details: protein: recombinant; tags: N-terminal GST; dsDNA, one strand shown
In short: as §1

Chain of CRX (O43186 whole entry): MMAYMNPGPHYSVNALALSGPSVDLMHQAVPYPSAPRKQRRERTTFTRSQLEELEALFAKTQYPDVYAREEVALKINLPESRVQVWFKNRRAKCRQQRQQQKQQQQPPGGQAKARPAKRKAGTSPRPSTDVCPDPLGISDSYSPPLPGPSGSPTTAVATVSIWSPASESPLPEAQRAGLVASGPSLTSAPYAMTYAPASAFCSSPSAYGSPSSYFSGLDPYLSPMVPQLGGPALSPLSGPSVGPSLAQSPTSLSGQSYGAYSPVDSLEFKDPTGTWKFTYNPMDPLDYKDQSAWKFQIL
Chain of ELF4 (Q99607 whole entry): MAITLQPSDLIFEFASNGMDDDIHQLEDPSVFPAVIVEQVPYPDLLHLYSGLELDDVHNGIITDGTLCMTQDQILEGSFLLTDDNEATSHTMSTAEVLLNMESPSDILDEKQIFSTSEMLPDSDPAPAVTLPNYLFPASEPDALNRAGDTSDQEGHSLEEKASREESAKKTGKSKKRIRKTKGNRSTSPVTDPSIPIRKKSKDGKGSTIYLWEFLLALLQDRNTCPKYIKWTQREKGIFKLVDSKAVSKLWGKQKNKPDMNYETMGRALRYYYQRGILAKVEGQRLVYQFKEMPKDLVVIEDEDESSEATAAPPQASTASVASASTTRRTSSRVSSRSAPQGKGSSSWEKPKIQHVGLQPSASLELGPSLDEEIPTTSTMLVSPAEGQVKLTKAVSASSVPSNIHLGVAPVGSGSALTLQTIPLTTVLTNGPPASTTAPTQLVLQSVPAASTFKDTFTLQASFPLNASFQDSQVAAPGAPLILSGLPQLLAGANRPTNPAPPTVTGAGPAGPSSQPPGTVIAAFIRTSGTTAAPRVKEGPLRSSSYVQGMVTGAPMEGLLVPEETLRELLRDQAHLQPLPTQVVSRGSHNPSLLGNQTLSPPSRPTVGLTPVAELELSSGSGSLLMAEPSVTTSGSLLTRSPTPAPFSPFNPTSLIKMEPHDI
Chain of SPIB (Q01892 whole entry): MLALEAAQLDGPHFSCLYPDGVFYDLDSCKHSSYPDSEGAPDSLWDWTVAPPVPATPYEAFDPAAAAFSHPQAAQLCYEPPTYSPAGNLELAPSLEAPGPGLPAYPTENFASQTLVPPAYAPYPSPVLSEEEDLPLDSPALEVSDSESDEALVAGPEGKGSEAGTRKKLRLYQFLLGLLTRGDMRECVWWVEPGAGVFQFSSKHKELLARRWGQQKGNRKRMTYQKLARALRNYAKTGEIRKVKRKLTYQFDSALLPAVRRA
Chain of ELF1 (P32519 whole entry): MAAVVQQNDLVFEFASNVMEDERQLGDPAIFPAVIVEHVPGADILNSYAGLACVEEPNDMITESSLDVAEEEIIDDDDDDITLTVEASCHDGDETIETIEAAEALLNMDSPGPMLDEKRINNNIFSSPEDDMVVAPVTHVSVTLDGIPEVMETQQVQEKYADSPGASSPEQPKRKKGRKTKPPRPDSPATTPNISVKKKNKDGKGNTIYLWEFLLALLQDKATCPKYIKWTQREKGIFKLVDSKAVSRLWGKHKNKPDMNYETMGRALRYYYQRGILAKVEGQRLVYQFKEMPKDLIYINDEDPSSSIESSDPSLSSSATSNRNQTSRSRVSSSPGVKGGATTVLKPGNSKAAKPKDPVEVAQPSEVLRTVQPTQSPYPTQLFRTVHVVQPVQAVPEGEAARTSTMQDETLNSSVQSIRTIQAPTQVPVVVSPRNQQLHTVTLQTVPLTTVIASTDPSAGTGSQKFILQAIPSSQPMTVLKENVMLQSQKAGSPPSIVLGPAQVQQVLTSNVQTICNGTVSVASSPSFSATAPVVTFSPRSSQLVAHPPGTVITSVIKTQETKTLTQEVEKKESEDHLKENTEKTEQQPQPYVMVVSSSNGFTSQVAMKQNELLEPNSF
Chain of ETV1 (P50549 whole entry): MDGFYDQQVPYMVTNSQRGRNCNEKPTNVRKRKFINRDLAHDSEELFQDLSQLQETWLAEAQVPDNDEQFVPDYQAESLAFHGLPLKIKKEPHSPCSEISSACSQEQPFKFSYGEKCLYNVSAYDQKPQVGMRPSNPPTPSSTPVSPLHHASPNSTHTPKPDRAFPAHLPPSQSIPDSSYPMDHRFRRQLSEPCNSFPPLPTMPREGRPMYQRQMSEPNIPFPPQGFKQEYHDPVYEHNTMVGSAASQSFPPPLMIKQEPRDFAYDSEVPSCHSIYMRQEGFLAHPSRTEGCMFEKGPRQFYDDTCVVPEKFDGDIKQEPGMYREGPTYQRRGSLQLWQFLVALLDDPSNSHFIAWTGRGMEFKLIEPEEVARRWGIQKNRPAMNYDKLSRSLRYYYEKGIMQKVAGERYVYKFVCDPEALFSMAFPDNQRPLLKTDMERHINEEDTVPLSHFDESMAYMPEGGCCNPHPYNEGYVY
Chain of ETV5 (P41161 whole entry): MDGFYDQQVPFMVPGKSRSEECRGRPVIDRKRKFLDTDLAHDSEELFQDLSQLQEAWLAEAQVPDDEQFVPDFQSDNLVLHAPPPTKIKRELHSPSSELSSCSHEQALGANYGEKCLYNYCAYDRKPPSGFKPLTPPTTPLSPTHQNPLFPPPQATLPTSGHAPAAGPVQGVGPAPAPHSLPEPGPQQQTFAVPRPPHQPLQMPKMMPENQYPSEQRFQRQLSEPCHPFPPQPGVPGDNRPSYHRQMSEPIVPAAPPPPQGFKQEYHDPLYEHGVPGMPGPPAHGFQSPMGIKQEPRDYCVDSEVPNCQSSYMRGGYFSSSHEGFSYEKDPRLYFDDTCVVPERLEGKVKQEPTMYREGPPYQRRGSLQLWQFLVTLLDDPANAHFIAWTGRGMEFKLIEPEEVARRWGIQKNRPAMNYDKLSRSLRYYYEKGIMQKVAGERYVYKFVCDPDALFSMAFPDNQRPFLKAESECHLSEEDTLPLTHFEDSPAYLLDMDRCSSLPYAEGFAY
Chain of HSF1 (Q00613 whole entry): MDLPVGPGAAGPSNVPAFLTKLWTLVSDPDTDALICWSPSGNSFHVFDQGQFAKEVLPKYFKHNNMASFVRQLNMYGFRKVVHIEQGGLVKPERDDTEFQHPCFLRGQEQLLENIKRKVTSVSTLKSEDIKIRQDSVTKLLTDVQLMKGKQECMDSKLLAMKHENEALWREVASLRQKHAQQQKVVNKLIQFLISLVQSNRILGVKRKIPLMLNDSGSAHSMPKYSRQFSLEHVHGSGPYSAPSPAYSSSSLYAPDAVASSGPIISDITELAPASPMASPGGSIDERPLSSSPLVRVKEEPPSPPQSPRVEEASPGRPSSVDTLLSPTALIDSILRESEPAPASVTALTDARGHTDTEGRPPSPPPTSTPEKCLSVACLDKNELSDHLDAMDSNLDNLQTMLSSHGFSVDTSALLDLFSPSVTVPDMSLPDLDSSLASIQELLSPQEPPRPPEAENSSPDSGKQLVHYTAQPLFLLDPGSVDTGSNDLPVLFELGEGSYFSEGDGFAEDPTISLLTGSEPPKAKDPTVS

Q: With TGCTCT as the sequence, how does the binding signal [1] read?
A: 1.34 fold enrichment (6-mer frequency, TF over GST control)

Q: What about the binding signal [2] of the same sequence?
A: 1.48 fold enrichment (6-mer frequency, TF over GST control)

Q: And the binding signal [3]?
A: 1.35 fold enrichment (6-mer frequency, TF over GST control)

Q: What about the binding signal [4] of the same sequence?
A: 1.26 fold enrichment (6-mer frequency, TF over GST control)

Q: And the binding signal [5]?
A: 1.34 fold enrichment (6-mer frequency, TF over GST control)

Q: And the binding signal [6]?
A: 1.19 fold enrichment (6-mer frequency, TF over GST control)

Q: What about the binding signal [7] of the same sequence?
A: 1.42 fold enrichment (6-mer frequency, TF over GST control)

Q: And the binding signal [8]?
A: 1.42 fold enrichment (6-mer frequency, TF over GST control)

Q: What about the binding signal [9] of the same sequence?
A: 1.3 fold enrichment (6-mer frequency, TF over GST control)

Q: What about the binding signal [10] of the same sequence?
A: 1.37 fold enrichment (6-mer frequency, TF over GST control)

Q: And the binding signal [11]?
A: 1.37 fold enrichment (6-mer frequency, TF over GST control)

Q: What about the binding signal [12] of the same sequence?
A: 1.3 fold enrichment (6-mer frequency, TF over GST control)

Q: And the binding signal [13]?
A: 1.2 fold enrichment (6-mer frequency, TF over GST control)

Q: What about the binding signal [14] of the same sequence?
A: 1.36 fold enrichment (6-mer frequency, TF over GST control)

Q: What about the binding signal [15] of the same sequence?
A: 1.38 fold enrichment (6-mer frequency, TF over GST control)

Q: And the binding signal [16]?
A: 1.47 fold enrichment (6-mer frequency, TF over GST control)

Q: What about the binding signal [17] of the same sequence?
A: 1.36 fold enrichment (6-mer frequency, TF over GST control)

Q: And the binding signal [18]?
A: 1.24 fold enrichment (6-mer frequency, TF over GST control)

Q: What about the binding signal [19] of the same sequence?
A: 1.33 fold enrichment (6-mer frequency, TF over GST control)
